Source: PubChem BioAssay (NCATS)
Records with an inconclusive call do not appear. The source made the active and inactive calls. The call rests on the fitted dose curve; in most records, active means well fitted inhibition curve with a large enough effect; inconclusive means small, poorly fitted or top-dose-only effect; inactive means flat fitted curve, though single readings scatter.

What was measured:
Assay in all cases: qHTS profiling for inhibitors of Plasmodium falciparum proliferation (AID 504749); further: nearly all actives have a fitted effect of over 60% in size
Details in all cases: P. falciparum in erythrocytes, SYBR Green DNA, 72 h; series mostly up to 28.7 µM
CP265 = tested on: CP265
Procedure, shortened: (§1)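 In a 72 h erythrocytic culture (37 C, humidified, 5% CO2) at 2.5% hematocrit and 0.3% starting parasitemia, compounds were tested; SYBR Green I in detergent lysis buffer stained parasite DNA overnight.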

CP266 = tested on: CP266
Procedure, shortened: as §1

CP268 = tested on: CP268
Procedure, shortened: as §1

CP269 = tested on: CP269
Procedure, shortened: as §1

CP286 = tested on: CP286
Procedure, shortened: as §1

CP291 = tested on: CP291
Procedure, shortened: as §1

CP297 = tested on: CP297
Procedure, shortened: as §1

CP305 = tested on: CP305
Procedure, shortened: as §1

CP315 = tested on: CP315
Procedure, shortened: as §1

CP325 = tested on: CP325
Procedure, shortened: as §1

Measured: Potency
Potency means the concentration at half of the fitted maximal effect.

C[C@@H]1C(=O)NC2=Nc3cccc(Cl)c3CN21
inactive: all assays above

O=C(Nc1ccc(Cl)c(Cl)c1)C1CC1
inactive: all assays above

CC(=O)Oc1ccc(C(=C2CCCCC2)c2ccc(OC(C)=O)cc2)cc1
inactive: all assays above

O=C(O)c1cc2cc(Cc3cccnc3)ccc2o1
inactive: all assays above

CN(C)/N=N/c1nc[nH]c1C(N)=O
inactive: all assays above

CCCCCCCCCCCCCCCCCC(=O)OCC(O)CO (centres undefined)
inactive: all assays above

C=CCc1ccc(O)c(OC)c1
inactive: all assays above

CCCCCCC[N+](CC)(CC)CCCCc1ccc(Cl)cc1
active: CP265 2.82 µM | CP266 2.56 µM | CP268 2.56 µM | CP269 1.61 µM | CP286 1.12 µM | CP291 1.81 µM | CP297 2.03 µM | CP305 0.572 µM | CP315 2.28 µM | CP325 2.28 µM

O=C(O)CNC(=O)c1ccccc1
inactive: all assays above

CCCn1c(=O)[nH]c(=O)c2[nH]cnc21
inactive: all assays above

O=C1OC(c2ccc(O)cc2)(c2ccc(O)cc2)c2ccccc21
inactive: all assays above

NCCCC[C@H](N[C@@H](CCc1ccccc1)C(=O)O)C(=O)N1CCC[C@H]1C(=O)O
inactive: all assays above

CC(C)(C(=O)c1cccnc1)c1cccnc1
inactive: all assays above

NCCc1ccn[nH]1
inactive: all assays above

CCCCC1=NC2(CCCC2)C(=O)N1Cc1ccc(-c2ccccc2-c2nn[nH]n2)cc1
inactive: all assays above

CN1CCC[C@@H]1c1cccnc1
inactive: all assays above

CC(C)(CO)[C@@H](O)C(=O)NCCCO
inactive: all assays above

CCCCCC=CCC=CCCCCCCCC(=O)OCC
inactive: all assays above

CC(=O)N(O)CCCCCNC(=O)CCC(=O)N(O)CCCCCNC(=O)CCC(=O)N(O)CCCCCN
inactive: all assays above

COc1cc(OC)cc(OC)c1
inactive: all assays above

CCOc1ccc(NC(=O)CC(C)O)cc1 (centres undefined)
inactive: all assays above

O=C(O)CCCCC(=O)O
inactive: all assays above

CCCCCCCCCCCCCCCC[N+](C)(C)CC
active: CP265 5.01 µM | CP266 13.5 µM | CP268 6.75 µM | CP269 4.26 µM | CP286 1.41 µM | CP291 4.78 µM | CP297 6.75 µM | CP305 6.01 µM | CP315 4.78 µM | CP325 6.01 µM

COc1cccc2c1C(=O)c1c(O)c3c(c(O)c1C2=O)C[C@@](O)(C(C)=O)C[C@@H]3O[C@H]1C[C@H](N)[C@H](O)[C@H](C)O1
active: CP265 2 µM | CP266 8.49 µM | CP268 6.01 µM | CP269 4.78 µM | CP286 2 µM | CP291 5.36 µM | CP297 7.57 µM | CP305 4.78 µM | CP315 7.57 µM | CP325 8.49 µM

Cc1c(C)n(CCN(C)C)c2ccc(C(=O)OCCN(C)C)cc12
inactive: all assays above

Cc1ccc(C(=O)C(C)CN2CCCCC2)cc1 (centres undefined)
active: CP265 10 µM
not listed: CP269
inactive: all other assays above

COc1ccc(/C=C/C(=O)c2ccc(OC)cc2OC)cc1
active: CP265 5.01 µM | CP266 7.57 µM | CP268 13.5 µM | CP269 9.53 µM | CP286 10 µM | CP291 8.49 µM | CP297 8.49 µM | CP305 6.01 µM | CP325 12 µM

C[C@]12CCC(=O)C=C1CC[C@H]1[C@@H]3CC[C@](O)(C(=O)CO)[C@@]3(C)C[C@H](O)[C@@]12F
inactive: all assays above

Nc1ccc(C(=O)Nc2ccccc2N)cc1
inactive: all assays above

CC(=O)c1ccc2c(c1)N(CCCN1CCC(CCO)CC1)c1ccccc1S2
not listed: CP286
inactive: all other assays above

CCCCCCCCCCCCCCCCOP(=O)([O-])OCC[N+](C)(C)C
not listed: CP297
inactive: all other assays above

COc1cc(-c2ccc(=O)[nH]n2)ccc1OC(F)F
active: CP265 0.316 µM
not listed: CP269 | CP297 | CP315
inactive: all other assays above

Oc1ccc(Cl)c2cccnc12
not listed: CP286
inactive: all other assays above

CCN1CCN(c2cc3c(cc2F)c(=O)c(C(=O)O)cn3C2CC2)CC1
not listed: CP286 | CP305
inactive: all other assays above

CC(O)C(=O)O (centres undefined)
inactive: all assays above

CC(C)COC(=O)c1ccc(N)cc1
not listed: CP269 | CP291 | CP325
inactive: all other assays above

O=c1ccc2ccccc2o1
inactive: all assays above

Cc1c(N(C)CS(=O)(=O)O)c(=O)n(-c2ccccc2)n1C
inactive: all assays above

O=S1(=O)c2cccc3cccc(c23)N1CCCN1CCN(c2ccc(F)cc2)CC1
not listed: CP291
inactive: all other assays above

Cc1ccc(O)c2ncccc12
not listed: CP286
inactive: all other assays above

Oc1ccc(Cl)cc1Sc1cc(Cl)ccc1O
not listed: CP297
inactive: all other assays above

CCN1CCCC1=O
not listed: CP297
inactive: all other assays above

C[C@H](O)C(=O)Nc1c(I)c(C(=O)NC(CO)CO)c(I)c(C(=O)NC(CO)CO)c1I
not listed: CP315
inactive: all other assays above

Cc1ccnc(NS(=O)(=O)c2ccc(N)cc2)n1
not listed: CP315
inactive: all other assays above

CC(Cc1cccc(C(F)(F)F)c1)NCCOC(=O)c1ccccc1 (centres undefined)
not listed: CP297
inactive: all other assays above

Oc1c(Cl)cc(Cl)cc1Sc1cc(Cl)cc(Cl)c1O
not listed: CP297
inactive: all other assays above
